Screen size: about 220,000 compounds; about 880 (0.4%) were called active.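 The calls were made as follows: active = cell killing above 50% in the first pass at 4 µM, then a duplicate retest at 5 µM averaging 50% or more; inactive = the rest.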 Only a selection was taken, and actives are over-represented in it overall.
Assay: compounds killing PPC-1 cancer cells with TRAIL present, primary screen, TRAIL potentiator project, ATPLite luminescence, uHTS (AID 1443);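 also: plate controls were cells with TRAIL plus DMSO for no effect and medium-only wells lacking cells for full effect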
Settings: PPC-1 cells + TRAIL, ATPLite viability luminescence, hits give high values; at 4 µM unless noted
For COCc1nnc(NC(=O)c2ccc3c(c2)OCO3)s1, the cell killing (% activity) was 21.9% (inactive).
For Cc1nonc1C(=O)N/N=C/c1ccc(O)cc1, the cell killing (% activity) was -5.1% (inactive).
With CCNC(=O)COC(=O)/C=C/c1c(C)nn(Cc2cccc(OC)c2)c1Cl the cell killing (% activity) was -7.2% (inactive).
With Cn1c(=NC(=O)c2cnccn2)sc2ccccc21 the cell killing (% activity) was 53.2% [at 5 µM] (active).
In the case of Cc1c(C(=O)c2cccc([N+](=O)[O-])c2)c2ccccn2c1CCC#N, the cell killing (% activity) is reported as 33.6% (inactive).
With COCCn1c(C)cc(C2=NNC(=Nc3ccc(F)cc3)SC2)c1C the cell killing (% activity) was 12.3% (inactive).
In the case of O=C(Oc1ccc(-c2nc(-c3ccccn3)no2)cc1)c1ccccc1, the cell killing (% activity) is reported as 54.2% [at 5 µM] (active).
For O=C(Nc1nnc(SCc2ccccc2Cl)s1)c1cccc([N+](=O)[O-])c1, the cell killing (% activity) was 2.1% (inactive).
In the case of CN1C(=O)/C(=C/C=C2\SCCN2C)OC1=S, the cell killing (% activity) is reported as 7.1% (inactive).
For C=CCN(C(=O)Nc1ccc2c(c1)nc(C)n2C)c1ccccc1, the cell killing (% activity) was 14.1% (inactive).
In the case of C=CCn1c(C)cc(C2=NNC(=NCC)SC2)c1C, the cell killing (% activity) is reported as 88.8% [at 5 µM] (active).
For Cc1cccc(NC(=O)C2CC(=O)OC23CCCC3)c1 (stereo unspecified), the cell killing (% activity) was -2.2% (inactive).
In the case of O=c1c(-c2ccccc2)cnc2n1CCS2, the cell killing (% activity) is reported as -3.9% (inactive).
For CCn1cc(CN2CCCC(CNS(=O)(=O)Cc3ccccc3)C2)cn1 (stereo unspecified), the cell killing (% activity) was 14.8% (inactive).
With CC(=O)c1cc(-c2ccccc2)n(CC(=O)NC2CCCCC2)c1C the cell killing (% activity) was 6.9% (inactive).
For COc1ccc(NC(=O)C2CCC(CNc3c(N4CCCCC4)c(=O)c3=O)CC2)c(OC)c1 (stereo unspecified), the cell killing (% activity) was -39.4% (inactive).
With c1ccc(-c2nc(NCc3ccco3)c3ccccc3n2)cc1 the cell killing (% activity) was 6.1% (inactive).
With O=S(=O)(NCC1CCCO1)c1cnc(Cl)c(Cl)c1 (stereo unspecified) the cell killing (% activity) was -24.2% (inactive).
In the case of O=C(Cc1cccs1)N/N=C/c1ccc(OCc2ccccc2)cc1, the cell killing (% activity) is reported as 20% (inactive).
For O=C(O)COCC(=O)NCc1csc2ccc(Cl)cc12, the cell killing (% activity) was 6.2% (inactive).
With N=c1n(CCc2ccccc2)c2ccccc2n1Cc1ccccc1F the cell killing (% activity) was 53.1% (active).
With CC(C)C(C)(C#N)NC(=O)CSc1nc2scc(-c3ccccc3)c2c(=O)[nH]1 (stereo unspecified) the cell killing (% activity) was 22.3% (inactive).
In the case of CC(=O)c1sc(NC(=O)c2ccc(C)cc2)nc1C, the cell killing (% activity) is reported as 56.3% [at 5 µM] (active).
In the case of Cc1ccc(C(=O)NNC2=Nc3cc([N+](=O)[O-])ccc3OC2)cc1, the cell killing (% activity) is reported as -2.5% (inactive).
In the case of COc1cccc(/C=N\NC(=O)C2=NNC(=O)C2C)c1O (stereo unspecified), the cell killing (% activity) is reported as 24.7% (inactive).
For COC(=O)[C@H](CC(C)C)NC(=O)N1CCCCC1C (stereo partly specified), the cell killing (% activity) was 8.6% (inactive).
For O=[N+]([O-])c1ccc(N2CCN(S(=O)(=O)c3ccccc3)CC2)cc1N1CCc2ccccc2C1, the cell killing (% activity) was 8.9% (inactive).
For CC(=O)c1sc(NC(=O)c2cccc3ccccc23)nc1C, the cell killing (% activity) was 32% (inactive).
For COc1ccc(-c2cn3ccsc3n2)cc1, the cell killing (% activity) was 46.2% (inactive).
With O=C(NCCCN1CCN(c2ccc(F)cc2)CC1)Nc1ccc([N+](=O)[O-])cc1 the cell killing (% activity) was -6.5% (inactive).
For COc1cccc(CNC(=O)CCC2CCCN(C(=O)c3cc(C)[nH]n3)C2)c1 (stereo unspecified), the cell killing (% activity) was 12.1% (inactive).
With O=C(Nc1ccccc1)C1CC(=O)n2c(nc3ccccc32)N1 (stereo unspecified) the cell killing (% activity) was 1.1% (inactive).
With Cc1ccc(-c2cn3cc(C)ccc3n2)cc1 the cell killing (% activity) was 86.4% [at 5 µM] (active).
For Cc1ccsc1/C=N/Nc1ccc(Cl)nn1, the cell killing (% activity) was -6.9% (inactive).
In the case of COc1ccc(/C=N/Nc2nc3ccccc3o2)cc1OC, the cell killing (% activity) is reported as 33% (inactive).
In the case of COc1cccc(/C=C/c2ccc3ccccc3n2)c1OC(C)=O, the cell killing (% activity) is reported as 70.3% [at 5 µM] (active).
In the case of COC(=O)c1ccc(COc2cc([N+](=O)[O-])cc3cccnc23)cc1, the cell killing (% activity) is reported as -4.2% (inactive).
For O=C(/C=C/c1ccccc1)Oc1coc(CSc2ncccn2)cc1=O, the cell killing (% activity) was 5.1% (inactive).
In the case of Cc1ccc(NS(=O)(=O)c2ccc(N/N=C/c3ccccc3OCC(=O)O)c([N+](=O)[O-])c2)c(C)c1, the cell killing (% activity) is reported as -2.4% (inactive).
With CCOC(=O)c1sc2nc(C)nc(Nc3ccc(OC)c(OC)c3)c2c1C the cell killing (% activity) was -11.6% (inactive).
In the case of COc1ccc(-c2nc(SCC(=O)N3CCOCC3)n[nH]2)cc1, the cell killing (% activity) is reported as 4.4% (inactive).
In the case of Cc1cc(C2=NNC(=Nc3ccc(S(=O)(=O)N4CCOCC4)cc3)SC2)c(C)n1CC1CCCO1 (stereo unspecified), the cell killing (% activity) is reported as 8.5% (inactive).
With CCOC(=O)c1nnn2c1nc(N1CCN(c3ccccc3)CC1)c1ccccc12 the cell killing (% activity) was 3.6% (inactive).
With O=C(CCN1C(=O)C2C3C=CC(C3)C2C1=O)Oc1ccc2ccccc2c1 (stereo unspecified) the cell killing (% activity) was 9.1% (inactive).
In the case of COc1ccc(-c2ccnc(SCC(=O)N3CCOCC3)n2)cc1, the cell killing (% activity) is reported as 20.6% (inactive).
For COc1ccc(CCNCC(O)Cn2ccc3ccccc32)cc1OC (stereo unspecified), the cell killing (% activity) was -2.7% (inactive).
With CCOC(=O)c1c(C)[nH]c(=S)c(C#N)c1-c1ccccc1 the cell killing (% activity) was 18.1% (inactive).
For Cn1c(CC2Sc3ccccc3NC2=O)nnc1SCC(=O)c1ccc(Cl)cc1 (stereo unspecified), the cell killing (% activity) was 5.2% (inactive).
In the case of Cc1ccnc(NC(=O)Cn2ccc([N+](=O)[O-])n2)c1, the cell killing (% activity) is reported as -4.4% (inactive).
With OCCCNc1nccc(-c2cc(Nc3cccc(Cl)c3)ncn2)n1 the cell killing (% activity) was 80.9% (active).
For CC12C(=O)N(c3ccccc3)C(=O)C1C(c1ccccc1)N1CCCN12 (stereo unspecified), the cell killing (% activity) was 8.2% (inactive).
In the case of COc1ccc(OC)c(NC(=O)N[C@H](Cc2ccccc2)C(=O)NN)c1, the cell killing (% activity) is reported as -4.7% (inactive).
For COc1ccc(C(=O)ON=C2c3ccccc3-c3ccccc32)cc1OC, the cell killing (% activity) was 8.6% (inactive).
In the case of O=C(O)c1ccc(N/N=C/c2cn(-c3ccccc3)nc2-c2cccs2)cc1, the cell killing (% activity) is reported as 79% [at 5 µM] (active).
For COCCNc1nc(-c2ccccc2)nc2c1oc1ccccc12, the cell killing (% activity) was 8.8% (inactive).
For Brc1ccc2nc(N3CCCC3)sc2c1, the cell killing (% activity) was -2.5% (inactive).
With NS(=O)(=O)c1ccc(NC(=S)Nc2ccc(Br)c(Cl)c2)cc1 the cell killing (% activity) was 12% (inactive).
In the case of CCCCSc1nnc2c(n1)OC=Nc1ccccc1-2, the cell killing (% activity) is reported as 11.9% (inactive).
With Cc1ccc(C)n1NC(=O)c1ccc([N+](=O)[O-])cc1 the cell killing (% activity) was 11.3% (inactive).
With Cc1nc2cc3c(cc2s1)OCO3 the cell killing (% activity) was 9% (inactive).
For Nc1nc(NCC2CCCO2)nc(Nc2ccccc2F)c1[N+](=O)[O-] (stereo unspecified), the cell killing (% activity) was 2.1% (inactive).
For CS(=O)(=O)Nc1cccc(-c2cn3ccccc3n2)c1, the cell killing (% activity) was 4.6% (inactive).
In the case of CC(C)CNC(=S)Nc1ccc(F)cc1, the cell killing (% activity) is reported as 31.5% (inactive).
In the case of Nc1ccccc1SC(C[N+](=O)[O-])c1ccccc1 (stereo unspecified), the cell killing (% activity) is reported as 6.4% (inactive).
With Nc1ncc(-c2cc3ccccc3oc2=O)s1 the cell killing (% activity) was 11.4% (inactive).
For O=C(COC(=O)Cc1ccc(Br)cc1)Nc1c(F)c(F)c(F)c(F)c1F, the cell killing (% activity) was 17% (inactive).
For CN1c2ccccc2-c2nc3ccccc3n2C1c1ccco1 (stereo unspecified), the cell killing (% activity) was 12% (inactive).
For COc1cc(OC)c2ccc(=O)oc2c1C(CCN1CCN(c2ccccc2)CC1)c1ccc2c(c1)OCO2 (stereo unspecified), the cell killing (% activity) was -2.2% (inactive).
In the case of CCCCCC(O)c1cccc(OCc2ccc3ccccc3n2)c1 (stereo unspecified), the cell killing (% activity) is reported as 10.7% (inactive).
For N#C/C(=C\C1=C(N2CCOCC2)C(=C\c2ccccc2)/CC1)C(=O)Nc1ccccc1F, the cell killing (% activity) was 3.4% (inactive).
With CCOC(=O)c1c(C)[nH]c2c1-c1ccccc1C(=O)C2=O the cell killing (% activity) was 96.5% [at 5 µM] (active).
For NCCCC[C@@H]1NC(=O)[C@H](CCC(=O)O)NC(=O)c2cc([N+](=O)[O-])cc(I)c2NCC[C@@H](C(N)=O)NC1=O, the cell killing (% activity) was -6.5% (inactive).
In the case of CCOC(=O)c1c(/N=C/C2C(=O)CC(C)(C)CC2=O)sc(C)c1C, the cell killing (% activity) is reported as 14.1% (inactive).
With Cc1ccc(-n2[nH]c(C)c(/C=N/NC(=O)c3cccc([N+](=O)[O-])c3)c2=O)cc1C the cell killing (% activity) was 60.3% (active).
With O=C(CSc1nnc(C2CC2)n1Cc1ccccc1)Nc1cccnc1Cl the cell killing (% activity) was 9.8% (inactive).
With O=C(CSc1nnc(-c2ccc([N+](=O)[O-])cc2)o1)Nc1ccccn1 the cell killing (% activity) was 51% [at 5 µM] (active).
With CCOC(=O)N1CCN(CC(=O)Nc2cc(C)nn2-c2nc3ccccc3s2)CC1 the cell killing (% activity) was -8.9% (inactive).
With Cn1c(=NC(=O)CSCC(=O)N2CCOCC2)sc2ccccc21 the cell killing (% activity) was 11.5% (inactive).
With CC[C@@H](C)[C@@H](C(=O)N1CCN(C(=O)OC(C)(C)C)CC1)n1cc(CCC(=O)O)nn1 the cell killing (% activity) was 19% (inactive).
With Clc1ccc(-c2cc(-c3ccccn3)on2)c(Cl)c1 the cell killing (% activity) was 88% [at 5 µM] (active).
For O=C(NNC(=O)c1ccc(Cl)cc1Cl)c1cccs1, the cell killing (% activity) was 35.4% (inactive).
With Cc1ccccc1NC(=S)N(CCCN1CCOCC1)Cc1cccs1 the cell killing (% activity) was 8.5% (inactive).
With Cc1nc2cc(NC(=O)NC3CC3)ccc2n1C the cell killing (% activity) was 14.9% (inactive).
In the case of O=c1cnnc(Nc2ccccc2)[nH]1, the cell killing (% activity) is reported as 30.6% (inactive).
In the case of O=C(N/N=C/C=C/c1ccco1)c1cccs1, the cell killing (% activity) is reported as 24.4% (inactive).
For c1ccc(-c2noc(-c3cccs3)n2)nc1, the cell killing (% activity) was 31.1% (inactive).
In the case of COc1cc(SC)ccc1C(=O)NCCOc1ccccc1Cl, the cell killing (% activity) is reported as 9.8% (inactive).
With O=c1c2cc(-c3ccccc3)sc2nc2n1N=C(c1cccs1)CS2 the cell killing (% activity) was 30.8% (inactive).
In the case of CC(=O)NC1C(Oc2ccc(C)cc2)OC2COC(c3ccco3)OC2C1O (stereo unspecified), the cell killing (% activity) is reported as 2.4% (inactive).
For CCOC(=O)c1cc(C)nc(S(C)(=O)=O)c1C#N, the cell killing (% activity) was 19.4% (inactive).
In the case of Cc1nc2cc(NCc3cccs3)ccc2n1C, the cell killing (% activity) is reported as 1.5% (inactive).
In the case of COc1ccc(C(=O)Nc2ccccc2C(=O)N/N=C/c2ccccc2OC)cc1, the cell killing (% activity) is reported as 28.7% (inactive).
For O=C(O)/C(=C/c1cccnc1)NC(=O)c1ccccc1, the cell killing (% activity) was 9% (inactive).
For Cc1n[nH]c(=O)nc1N/N=C/c1cccs1, the cell killing (% activity) was 12.1% (inactive).
In the case of COc1cccc(CC(=O)Nc2ccc(-c3csc(C)n3)cc2)c1, the cell killing (% activity) is reported as 2.3% (inactive).
In the case of O=C(OCC1O[C@@H](OC(=O)c2cc(O)c(O)c(O)c2)[C@@H](OC(=O)c2cc(O)c(O)c(O)c2)[C@@H](OC(=O)c2cc(O)c(O)c(O)c2)[C@@H]1OC(=O)c1cc(O)c(O)c(O)c1)c1cc(O)c(O)c(O)c1 (stereo partly specified), the cell killing (% activity) is reported as -9.9% (inactive).

From PubChem BioAssay AID1443 (Sanford-Burnham Center for Chemical Genomics, 2008)
